Experimental data from PubChem BioAssay AID492953 (The Scripps Research Institute Molecular Screening Center, 2010).
Hit rate of the full screen: of about 340,000 compounds, about 4,200 (1.2%) were called active. Only a selection was taken, and actives are over-represented in it overall. Values without a mark were called inactive.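 How the source made its calls: active means inhibition above the mean of all tested compounds plus 3 SD (cut at about 24% in these data); inactive means the rest.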

These compounds were tested against Platelet-activating factor acetylhydrolase IB subunit alpha2 (Homo sapiens) (UniProt P68402) (assay: PAFAH1B2 enzyme inhibitors, primary screen, biochemical, fluorescence polarization, human (AID 492953;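 further: 0% = enzyme with DMSO and 100% = wells lacking PAFAH1B2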)). Conditions: recombinant PAFAH1B2, FP-rhodamine activity probe, at 3.39 µM, stronger effect = higher value.
Sequence of Platelet-activating factor acetylhydrolase IB subunit alpha2 (Homo sapiens) (P68402 whole entry, looked up): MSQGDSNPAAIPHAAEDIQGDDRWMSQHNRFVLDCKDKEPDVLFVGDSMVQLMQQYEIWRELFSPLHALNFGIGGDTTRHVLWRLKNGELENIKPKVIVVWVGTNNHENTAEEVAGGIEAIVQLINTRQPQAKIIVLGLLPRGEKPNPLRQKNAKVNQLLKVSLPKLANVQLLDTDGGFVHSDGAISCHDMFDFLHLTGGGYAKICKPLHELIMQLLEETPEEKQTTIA

| Structure (SMILES) | inhibition |
| --- | --- |
| COc1ccc(Cl)cc1C=CC=Nc1ccc(S(N)(=O)=O)cc1 | -2.05% |
| Cc1ccc(-c2cc(=O)[nH]c(NCc3ccccc3)n2)cc1 | 24.5% (active) |
| Nc1ccc2c(c1)C(=Cc1cccnc1)c1ccccc1-2 | 6.17% |
| CC12c3ccccc3C(c3ccccc31)C1C(=O)N(Cc3cccnc3)C(=O)C12 (stereo not drawn) | 1.4% |
| Cc1ccc(S(=O)(=O)N2CCN(S(=O)(=O)N3CCOCC3)CC2)cc1 | 2.69% |
| COc1cccc(C(=O)Nc2nnc(S(=O)(=O)N(C)c3ccccc3)s2)c1 | -2.38% |
| Cc1cc(Br)ccc1SCC(=O)OCC(=O)NCc1ccc2c(c1)OCO2 | 25.2% (active) |
| CC(=O)N(C1=C(Cl)C(=O)c2ccccc2C1=O)c1ccc(C(=O)O)cc1 | 15.6% |
| COC(=O)c1cc(S(=O)(=O)N2CCC(C(N)=O)CC2)oc1C | -0.09% |
| CC(NC(=O)COC(=O)c1cc(=O)[nH]c2ccccc12)c1ccccc1 (stereo not drawn) | 6.8% |
| CCC(C)[C@H]1COCCS(=O)(=O)N1Cc1ccc(C)cc1 (stereo partly drawn) | 7.04% |
| CN(C)S(=O)(=O)c1cccc(C(=O)OCC(=O)N2CCCC2=O)c1 | 0.79% |
| COc1ccc(S(=O)(=O)NCCc2cc3ccc(C)c(C)c3[nH]c2=O)cc1 | 24.7% (active) |
| COc1ccc(CC(NC(C)=O)C(=O)NC2CCN(C(=O)Nc3ccc(C#N)cc3)CC2)cc1OC (stereo not drawn) | 2.86% |
| CSC1=NC2(C)CCCCC2C12C=CC(=O)C=C2 (stereo not drawn) | 24.6% (active) |
| O=C(CNC(=O)c1ccc(-c2ccccc2)cc1)OCc1ccc(Cl)cc1 | 1.38% |
| CCOC(=O)C1Sc2[nH]c(=O)sc2C(c2ccc(Cl)cc2)C1C(=O)OCC (stereo not drawn) | 27% (active) |
| COc1cc(C(=O)NCC(=O)NCCSc2ccc(Br)cc2)cc(OC)c1OC | 18.7% |
| Cc1ccc(S(=O)(=O)N2CCC(C(=O)N3CCCCCCC3)CC2)cc1 | -2.62% |
| Cc1ccc(S(=O)(=O)NCCNC(C)c2ccc(Br)cc2)cc1 (stereo not drawn) | 23% |
| CC1=NN(/C(=N\c2nnc(C)s2)Nc2ccccc2)[C@H](c2ccc(C)cc2)S1 | 6.77% |
| Cc1c(C(=O)NC2CCCCC2)oc2ccccc12 | 1.03% |
| Cc1ccc(S(=O)(=O)NCCCn2ccnc2)cc1C(=O)NC(C)C | 2.08% |
| O=C(NCCN1CCN(C(=O)c2cccc([N+](=O)[O-])c2)CC1)C(=O)NCc1ccc(Cl)cc1 | 10.4% |

| Structure (SMILES) | inhibition |
| --- | --- |
| CCCCCCSc1nsc(N)n1 | 3.17% |
| C=CCn1c(C(C)NC(=O)CC)nc2ccccc21 (stereo not drawn) | 0.58% |
| CC1CC(=S)Nc2ccccc2N1Cc1ccccc1 (stereo not drawn) | 7.13% |
| CN(Cc1cc2cc(F)ccc2[nH]1)Cc1nc(-c2cnccn2)no1 | 3.21% |
| CN(C)C(=O)COC(=O)c1cccc(S(=O)(=O)N2CC3(C)CC2CC(C)(C)C3)c1 (stereo not drawn) | 15.9% |
| COc1ccc(OCC(=O)NCCS(=O)(=O)N2CCN(c3ccc(F)cc3)CC2)cc1 | -1.87% |
| Cc1ccc(N(C(=O)c2ccc(CN3CCOCC3)o2)C(C(=O)NCCC(C)C)c2cccs2)c(C)c1 (stereo not drawn) | 2.55% |
| Clc1ccc2c(c1)C1=C(C(c3ccncc3)O2)C(c2ccc(Br)cc2)n2ncnc2N1 (stereo not drawn) | 2.64% |
| O=C(NCc1cccc(C(F)(F)F)c1)c1cccc(S(=O)(=O)N2CCN(Cc3ccccc3)CC2)c1 | -9.49% |
| O=C(O)c1ccc(NN=CC2=C(N3CCOCC3)/C(=C/c3ccccc3)CC2)cc1 | -2.37% |
| COc1ccc(CCNC(=O)CN2CCC(n3nnc4cc(F)ccc43)CC2)cc1OC | 4.75% |
| CSc1ncnc2c1ncn2CC(=O)C1CCC2C3CCC4=CC(=O)CCC4(C)C3CCC12C (stereo not drawn) | 3.57% |
| CCc1nnc(NC(=O)c2cccc(S(=O)(=O)N(C)c3ccc(OC)cc3)c2)s1 | 10.2% |
| C=CCC[C@H](Cc1ccc(F)cc1)C(=O)OC[C@@H](NC(=O)[C@@H](CC=C)CC(=O)N[C@H](CO)Cc1ccccc1)C(C)(C)C | 13.2% |
| CCN(Cc1ccccc1)S(=O)(=O)c1cc2c3c(c1)CCN3C(=O)CC2 | 8.31% |
| CC(C)(C)c1ccc(C(=O)N2CCN(CCNC(=O)C(=O)Nc3ccc(F)cc3)CC2)cc1 | 0.31% |
| CCCCN(CC)CCCNC(=O)c1ccc(CSc2nc3ccncc3[nH]2)cc1 | -2.43% |
| COc1cc(C(=O)NCC2(c3ccccc3)CCCC2)ccc1OC(C)C | 69.7% (active) |
| O=C(CN1C(=O)NC(Cc2ccccc2)(Cc2ccccc2)C1=O)NCC1CCCCC1 | 24.3% (active) |
| CCOC(=O)c1c(NC(=O)CSc2cn(CC)c3ccccc23)sc2c1CCC2 | -2.98% |
| NC(=O)NCCCC(=O)O | 4.24% |
| COc1ccc(CN2CCN(C(=O)c3cc(C4CC4)nn3-c3ccccc3)CC2)cc1F | 2.17% |
| Cn1c(=O)oc2cc(S(=O)(=O)NCCC(=O)NCc3ccccc3Cl)ccc21 | -3.01% |
| Cc1ccc(NC(=S)NCc2ccccc2Cl)c(C)c1 | -2.26% |

| Structure (SMILES) | inhibition |
| --- | --- |
| CCc1ccc(S(=O)(=O)Nc2cc3c(cc2N2CCCCC2)n(C)c(=O)c(=O)n3C)cc1 | 28.5% (active) |
| O=C1NC[C@@H](c2ccccc2)OC(=O)[C@H](Cc2ccc(F)cc2)CC/C=C/C[C@H]1CC(=O)N(CCO)Cc1ccccc1 | 53.8% (active) |
| Cc1ccc(S(=O)(=O)NC(=O)N2CCCN(Cc3ccc(F)cc3)CC2)cc1 | 9.06% |
| CCCc1cc(=O)[nH]c(SCc2cc(=O)oc3c(C)c(C)ccc23)n1 | -0.37% |
| Cc1ccc(C(=O)COC(=O)CCN2C(=O)C3C4CC(C(Br)C4Br)C3C2=O)cc1 (stereo not drawn) | -1.23% |
| Cc1ccc(-c2nc(CSCC(=O)NC3CCN(Cc4ccccc4)CC3)c(C)o2)cc1 | 3.88% |
| CCc1ccc2nc3sc(C(=O)Nc4nnc(CC)s4)c(N)c3cc2c1 | 32.2% (active) |
| NS(=O)(=O)c1ccc(N=Nc2c(O)[nH]c3ccc(Br)cc23)cc1 | 11.8% |
| Oc1[nH]c2ccc(Br)cc2c1N=Nc1nn[nH]n1 | 73.3% (active) |
| CCN(C(=O)CN1CCN(Cc2ccccc2)CC1)c1c(N)n(Cc2ccccc2)c(=O)[nH]c1=O | -0.83% |
| O=C(CCS(=O)(=O)c1ccccc1)NC1CCCC1 | 5.22% |
| CC(C)C(c1nnnn1CCc1ccccc1)N1CCN(C(=O)c2ccco2)CC1 (stereo not drawn) | 3.54% |
| Cc1ccc(NC(=S)NCCc2ccc(Cl)cc2)c(C)c1 | 24.7% (active) |
| CN(C(=O)c1ccc(NC(=O)Cc2cccc(NC(=O)C3CCN(C(=O)c4ccccc4)CC3)c2)cc1)C1CC1 | 4.32% |
| Cc1ccc(S(=O)(=O)/N=C(/NC(=S)Nc2c(C)n(C)n(-c3ccccc3)c2=O)c2ccccc2)cc1 | 9.33% |
| O=c1[nH]c(/C=C\c2cccc(C(F)(F)F)c2)nc(O)c1[N+](=O)[O-] | 27.5% (active) |
| O=C(CCC(=O)N1CCN(S(=O)(=O)c2ccc(Cl)cc2)CC1)NCc1cccc(C(F)(F)F)c1 | 26.5% (active) |
| Cc1ccc(S(=O)(=O)NC(=O)Nc2nc(-c3ccc(F)c(F)c3)cs2)cc1 | 30.1% (active) |
| CC(=O)CC(CC(=O)NC1CCCCC1)c1ccccc1 (stereo not drawn) | 5.22% |
| COc1cccc(CNn2cn[nH]c2=S)c1OCc1ccccc1 | 0.39% |
| Cc1ccc(S(=O)(=O)N2CCC(N3CCCCCC3)CC2)cc1 | 5.12% |
| CCOC(=O)C1CCN(C(=O)Nc2ccc(Cl)cc2)CC1 | 2.4% |
| COc1ccc(S(=O)(=O)N2CCOC2CNC(=O)C(=O)NCc2ccncc2)cc1C (stereo not drawn) | 1.87% |
| O=C(NCCc1ccc(Cl)cc1Cl)c1cc([N+](=O)[O-])c[nH]c1=O | 57% (active) |

| Structure (SMILES) | inhibition |
| --- | --- |
| O=C(CCNC(=O)C1CCN(S(=O)(=O)c2ccccc2)CC1)NC1CC1 | 1.71% |
| CC(C)C[C@H]1CN([C@@H](CC(C)C)CN2CCC[C@@H]2CN2C(=O)C(=O)NC[C@@H]2Cc2ccccc2)C(=O)C(=O)N1CCc1ccccc1 | 1.5% |
| CCc1ccc2[nH]c(=O)c(Cc3ccccc3)c(O)c2c1 | 24.7% (active) |
| Nc1ccn(C2CC(O)C(CO)O2)c(=O)n1 (stereo not drawn) | 4.72% |
| N#Cc1c(-c2ccccc2)nc(SCc2cccc(C(F)(F)F)c2)[nH]c1=O | 14.2% |
| O=C(NCC(c1cccs1)N1CCOCC1)c1cc(Cl)ccc1[N+](=O)[O-] (stereo not drawn) | 5.77% |
| Oc1oc(-c2ccccc2Br)nc1/C=N/c1ccccn1 | 1.69% |
| CCC(C)N1C(=S)SC(C)(C)C1N(O)C(=O)NC1CCCCC1 (stereo not drawn) | 5.19% |
| COc1ccc(-c2cc(=O)oc3cc(OCC(=O)N[C@@H](Cc4c[nH]c5ccccc45)C(=O)O)ccc23)cc1 | 4.23% |
| O=C(O)CCn1cc(/C=C/C(=O)c2ccc(Cl)cc2)c(-c2cccc(Br)c2)n1 | 51.4% (active) |
| CCOC(=O)N1CCN(c2c(NCCCN3CCCC(C)C3)c(=O)c2=O)CC1 (stereo not drawn) | -3.22% |
| CCCC1OC23CCCCC2C(C#N)(C#N)C1(C#N)C(=N)O3 (stereo not drawn) | 29.1% (active) |
| Cc1ccc(S(=O)(=O)N(CCCN(C)C)Cc2ccc3c(c2)OCO3)cc1 | 1.52% |
| COc1cc(CNc2ncn[nH]2)ccc1OCc1ccccc1C | -0.89% |
| COc1ccc(-c2csc3ncnc(N4CCN(S(=O)(=O)c5cccc(F)c5)CC4)c23)cc1 | 5.03% |
| Cc1cccc(C=CC(=O)c2ccc(Cl)cc2)c1 | -1.7% |
| O=C(N/N=C/c1cccnc1)c1ccc(NC(=O)c2ccc(F)cc2)cc1 | -2.15% |
| N/C(=N\OC(=O)CCc1ccccc1)c1cccnc1 | 1.52% |
| CC1CC(C)CN(S(=O)(=O)c2cccc(C(=O)N3C(=O)c4cccc(N)c4C3=O)c2)C1 (stereo not drawn) | 39.9% (active) |
| CC12CCC(=O)N1C(C(=O)NCCN1C(=O)S/C(=C\c3ccccc3F)C1=O)CS2 (stereo not drawn) | -0.86% |
| Cn1cnnc1SCC(=O)NNC(=O)COc1ccc(Br)cc1 | 8.93% |
